Assay results reported in PubChem BioAssay (Tox21).
Values joined by “and” are separate entries in the source; they are usually repeats but may differ in a detail not shown here. Identical values can stand only once. Results filed as inconclusive are left out. Some structures have more than one record in an assay (separate samples or runs), and their calls can disagree. Active and inactive are the calls of the source. Unless noted, the call rests on the fitted dose curve; in most records, active means well fitted curve in the direction sought with a large enough effect in the repeat runs; inconclusive means weak or mixed curves; inactive means no such curve, though single readings can be large; an effect the other way counts as inactive or inconclusive.

Experiments:
[1] = qHTS assay to identify small molecule agonists of the peroxisome proliferator-activated receptor delta (PPARd) signaling pathway - cell viability counter screen (AID 743211); further: nearly all actives have a fitted effect of over 55% in size; further: potency means the concentration at half of the fitted maximal effect
Procedure, shortened: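 PPARd-bla HEK293H cells (3000/well) were pre-incubated 5 h at 37 C, then exposed to compound for 17 h at 37 C. After 2 h with LiveBLAzer substrate, CellTiter-Glo was added to the same wells; luminescence read after 30 min at room temperature.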

[2] = qHTS assay to identify small molecule antagonists of the peroxisome proliferator-activated receptor delta (PPARd) signaling pathway - cell viability counter screen (AID 743213); further: nearly all actives have a fitted effect of over 50% in size
Procedure, shortened: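 Cytotoxicity counter screen: CellTiter-Glo luminescence read 30 min after addition, in the same wells as the reporter assay. There, PPARd UAS-bla HEK293H cells (3000/well) were treated 17 h at 37 C with compound and 300 nM L165041.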

[3] = target: Peroxisome proliferator-activated receptor delta (Homo sapiens) (UniProt Q03181); test: qHTS assay to identify small molecule antagonists of the peroxisome proliferator-activated receptor delta (PPARd) signaling pathway (AID 743215; active means well fitted inhibition curve with a large enough effect in the signal ratio in the repeat runs, not every such curve was filed as active; the % refers to the signal ratio;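 further: cells stimulated with agonist L165041 at 300 nM final during compound exposure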; further: potency means the concentration at half of the fitted maximal effect)
Sequence of Peroxisome proliferator-activated receptor delta (Homo sapiens) (Q03181 whole entry, looked up): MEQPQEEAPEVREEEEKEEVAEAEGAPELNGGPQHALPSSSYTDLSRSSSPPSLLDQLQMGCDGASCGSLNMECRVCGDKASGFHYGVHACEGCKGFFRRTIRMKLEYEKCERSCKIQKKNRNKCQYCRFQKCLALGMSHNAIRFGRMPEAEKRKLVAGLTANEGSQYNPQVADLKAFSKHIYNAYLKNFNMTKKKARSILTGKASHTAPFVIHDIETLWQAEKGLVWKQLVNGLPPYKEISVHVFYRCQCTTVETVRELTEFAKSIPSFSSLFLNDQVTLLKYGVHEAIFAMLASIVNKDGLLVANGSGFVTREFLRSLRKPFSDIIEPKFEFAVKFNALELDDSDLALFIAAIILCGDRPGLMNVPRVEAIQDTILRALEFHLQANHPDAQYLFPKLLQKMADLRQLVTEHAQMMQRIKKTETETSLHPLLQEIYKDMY
Procedure, shortened: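 HEK293H UAS-bla, PPARd; agonist L165041 300 nM final with cpd in DMSO; 37 C 17 h; FRET substrate, RT 2 h; fluorescence intensity.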

[4] = target: Bile acid receptor (Homo sapiens) (UniProt Q96RI1); test: qHTS assay to identify small molecule antagonists of the farnesoid-X-receptor (FXR) signaling pathway (AID 743217; active means well fitted inhibition curve with a large enough effect in the signal ratio in the repeat runs, not every such curve was filed as active; the % refers to the signal ratio)
Sequence of Bile acid receptor (Homo sapiens) (Q96RI1 whole entry, looked up): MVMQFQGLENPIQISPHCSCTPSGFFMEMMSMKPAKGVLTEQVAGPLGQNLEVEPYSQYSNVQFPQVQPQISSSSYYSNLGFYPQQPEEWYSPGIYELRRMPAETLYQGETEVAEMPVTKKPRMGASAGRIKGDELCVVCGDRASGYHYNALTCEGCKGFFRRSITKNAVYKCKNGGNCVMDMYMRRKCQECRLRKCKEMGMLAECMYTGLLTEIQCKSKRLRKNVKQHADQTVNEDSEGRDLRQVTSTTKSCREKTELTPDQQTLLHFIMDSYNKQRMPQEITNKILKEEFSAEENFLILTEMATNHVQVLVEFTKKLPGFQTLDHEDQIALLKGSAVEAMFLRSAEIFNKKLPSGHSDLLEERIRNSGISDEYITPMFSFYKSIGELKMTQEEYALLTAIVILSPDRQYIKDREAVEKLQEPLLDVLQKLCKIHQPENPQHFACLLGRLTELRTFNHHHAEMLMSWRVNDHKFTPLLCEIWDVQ
Procedure, shortened: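 GeneBLAzer FXR-UAS-bla HEK 293T, CDCA-stimulated (50 uM final). Compound treatment 16 h, 37 °C. Detection: beta-lactamase cleavage of B/G FRET substrate, fluorescence.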

[5] = qHTS assay to identify small molecule agonists of the farnesoid-X-receptor (FXR) signaling pathway - cell viability counter screen (AID 743218); further: nearly all actives have a fitted effect of over 45% in size
Procedure, shortened: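 Parallel cytotoxicity test: compound-treated (16 h, 37 C) HEK 293T FXR-bla reporter cells were lysed with CellTiter-Glo and luminescence recorded.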

[6] = target: Bile acid receptor (Homo sapiens) (UniProt Q96RI1); test: qHTS assay to identify small molecule agonists of the farnesoid-X-receptor (FXR) signaling pathway (AID 743220; active means well fitted activation curve with a large enough effect in the signal ratio in the repeat runs, not every such curve was filed as active; the % refers to the signal ratio)
Procedure, shortened: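 Beta-lactamase reporter under UAS control in GeneBLAzer FXR HEK 293T cells (5000/well) measured with LiveBLAzer FRET substrate after 2 h at room temperature. Compound exposure lasted 16 h at 37C.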

[7] = qHTS assay to identify small molecule antagonists of the farnesoid-X-receptor (FXR) signaling pathway - cell viability counter screen (AID 743221; active means well fitted cell-killing curve with a large enough effect in the repeat runs, not every such curve was filed as active; further: nearly all actives have a fitted effect of over 50% in size)
Procedure, shortened: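 GeneBLAzer FXR-UAS-bla HEK 293T cells, compound plus chenodeoxycholic acid (50 uM final), 16 h at 37 C. CellTiter-Glo added to the same wells after the beta-lactamase read; luminescence read after 30 min at room temperature as viability.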

[8] = target: Vitamin D3 receptor (Homo sapiens) (UniProt P11473); test: qHTS assay to identify small molecule agonists of the vitamin D receptor (VDR) signaling pathway (AID 743222; calls by dose curve)
Sequence of Vitamin D3 receptor (Homo sapiens) (P11473 whole entry, looked up): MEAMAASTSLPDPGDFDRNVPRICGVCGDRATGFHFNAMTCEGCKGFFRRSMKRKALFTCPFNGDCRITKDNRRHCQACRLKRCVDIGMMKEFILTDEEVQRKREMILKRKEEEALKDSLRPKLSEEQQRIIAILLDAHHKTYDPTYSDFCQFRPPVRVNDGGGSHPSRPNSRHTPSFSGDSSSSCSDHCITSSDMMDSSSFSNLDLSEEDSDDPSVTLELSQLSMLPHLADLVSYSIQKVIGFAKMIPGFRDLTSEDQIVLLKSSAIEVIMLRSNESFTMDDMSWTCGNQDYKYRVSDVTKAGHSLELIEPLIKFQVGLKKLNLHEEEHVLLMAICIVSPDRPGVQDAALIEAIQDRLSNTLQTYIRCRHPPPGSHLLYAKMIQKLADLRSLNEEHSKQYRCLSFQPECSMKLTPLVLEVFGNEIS
Procedure, shortened: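 In VDR-bla cells, compound-induced beta-lactamase expression is quantified by FRET substrate fluorescence. Treatment lasts 16 h at 37C; substrate develops 2 h at room temperature.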

[9] = target: Vitamin D3 receptor (Homo sapiens) (UniProt P11473); test: qHTS assay to identify small molecule antagonists of the vitamin D receptor (VDR) signaling pathway (AID 743223; active means well fitted inhibition curve with a large enough effect in the signal ratio in the repeat runs, not every such curve was filed as active; the % refers to the signal ratio)
Procedure, shortened: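 VDR-bla cells were treated with compound plus 3 nM final 1alpha,25-dihydroxyvitamin D3 for 16 h at 37C. Beta-lactamase reporter read by B/G FRET substrate fluorescence after 2 h at room temperature. qHTS format.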

[10] = target: Peroxisome proliferator-activated receptor delta (Homo sapiens) (UniProt Q03181); test: qHTS assay to identify small molecule agonists of the peroxisome proliferator-activated receptor delta (PPARd) signaling pathway (AID 743212; calls by dose curve)
Procedure, shortened: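 A PPARd-bla HEK293H line with beta-lactamase under an Upstream Activator Sequence is treated with compounds at 37 C. Substrate loading for 2 h at room temperature precedes the fluorescence measurement.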

Measured: Potency

Cc1c(OCC(F)(F)F)ccnc1CS(=O)c1nc2ccccc2[nH]1 (stereo unspecified)
not listed: [8] | [9] | [10]
inactive: all other assays above

NC=O
not listed: [10]
inactive: all other assays above

CC(C(=O)O)c1cccc(C(=O)c2ccccc2)c1 (stereo unspecified)
inactive: [1] | [2] | [3] | [5] | [7]

C[Si](C)(C)O[Si](C)(C)C
not listed: [10]
inactive: all other assays above

CCCc1c(OCCCCc2nn[nH]n2)ccc(C(C)=O)c1O
not listed: [9] | [10]
inactive: all other assays above

Clc1nc(Cl)c(Cl)c(Cl)c1Cl
not listed: [4] | [6] | [10]
inactive: all other assays above

CCCCCCCCCCCO
inactive and 43.6 µM (active): [1]
not listed: [4] | [7] | [10]
inactive: all other assays above

CC(=O)Oc1ccccc1C(=O)Nc1ncc([N+](=O)[O-])s1
inactive: [1] | [10] | [4]

CC(C)(C)NC(=O)[C@H]1CC[C@H]2[C@@H]3CC[C@H]4NC(=O)C=C[C@]4(C)[C@H]3CC[C@]12C
inactive: [1] | [2] | [3] | [5] | [6] | [8]

O=C(O)c1ccccc1Nc1cccc(C(F)(F)F)c1
inactive: [1] | [2] | [3] | [5] | [7] | [9]

c1ccc(Nc2ccccc2)cc1
not listed: [4] | [6] | [10]
inactive: all other assays above

c1ccc2cc(Nc3ccc(Nc4ccc5ccccc5c4)cc3)ccc2c1
not listed: [6] | [7] | [10]
inactive: all other assays above

O=C(/C=C/c1ccccc1)OCc1ccccc1
inactive: [1] | [2] | [3] | [5] | [7]

CCCCCCCCCC(=O)OC
not listed: [8] | [9] | [10]
inactive: all other assays above

O=CCCCC=O
not listed: [7] | [10]
inactive: all other assays above

CC(C)OC=O
not listed: [7] | [10]
inactive: all other assays above

CCC(C)CO (stereo unspecified)
not listed: [10]
inactive: all other assays above

COc1cccc2c1C(=O)c1c(O)c3c(c(O)c1C2=O)C[C@@](O)(C(=O)CO)C[C@@H]3O[C@H]1C[C@H](N)[C@H](O)[C@H](C)O1
active: [3] 1.55 µM and 2.98 µM
inactive: [1] | [2] | [5]

COc1ccc(OC)c(C(O)CNC(=O)CN)c1 (stereo unspecified)
not listed: [7] | [10]
inactive: all other assays above

CCCCOCCOCCOCCO
not listed: [4] | [6] | [10]
inactive: all other assays above

O=C(OCc1ccccc1)c1ccccc1O
inactive: [1] | [10] | [7] | [8] | [9]

COC(=O)CCC(=O)OC
not listed: [7] | [10]
inactive: all other assays above

Cc1ccc2c(n1)Oc1ccc(C(C)C(=O)OCC(=O)N(C)C)cc1C2 (stereo unspecified)
not listed: [4] | [6] | [10]
inactive: all other assays above

CC(C)Oc1ccc2c(=O)c(-c3ccccc3)coc2c1
not listed: [10]
inactive: all other assays above
